This is an account of results in PubChem BioAssay (NCI).

Compounds without any hit were thinned out: in the full panel of roughly 83,000, 20% have a hit.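 Interpretation: 100, growth as untreated; towards 0, rising growth inhibition; 0, no net growth; 0 to -100, cell death. Compounds scoring below 10 were considered active.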 Unmarked numbers belong to inactive results. Calls of active or inactive are those of the source.

The subject of this experiment is MOLT-4 leukemia. As to the kind of experiment: NCI-60 one-dose screen, 48 h (100 = growth as untreated, 0 = no growth, -100 = all killed). The settings on record: 10 µM.
In the case of `O=c1[nH]n(C(=S)N/N=C/c2ccc(F)cc2)c(=O)c2ccccc12`, the growth was 10.7%. `O=C1Nc2cc(Cl)ccc2/C1=C/c1cccc(OCc2ccc(Br)cc2F)c1`: the growth is 0.0252% (active).

Regarding `Cc1nc2c(cnn2-c2ccccc2)c(=O)n1-c1ccc(NC(=O)c2ccc(F)cc2)cc1`, the growth is 5.38% (active).

In the case of `S=c1nc(-c2ccccc2)cc(-c2cc3ccccc3nc2Cl)[nH]1`, the growth was 30.8%. On to `Cc1ccc(C(=O)Nc2ccc(-n3c(C)nc4c(cnn4-c4ccccc4)c3=O)cc2)cc1`, for which the growth is 34.3%.

Turning to `Cc1cc(C)nc(NS(=O)(=O)c2ccc(N/C(N)=N/c3nccc(-c4cccs4)n3)cc2)n1`, the growth was 96.8%. As to `COc1ccc(CN2[C@H](C(=O)NCc3ccc(C(=O)NO)cc3)Cc3c([nH]c4ccccc34)[C@H]2C2CC2)cc1`, the growth was 26.6%. The value for `O=C1Nc2ccc(Cl)cc2/C1=C/c1cccc(OCc2ccccc2)c1` was -20.6% (active); that for `COC[C@@H](CC(C)C)N=C1NC(=O)/C(=C/c2ccc3ncsc3c2)N1` was 11.1%; that for `CC(C)Sc1nc(NC2CC2)c(C#N)c(-c2ccccc2)n1` was 102%. For `CCOC(=O)N/C(=C1/OCCN1C)[P+](c1ccccc1)(c1ccccc1)c1ccccc1`, the growth is 83.7%. As to `CS(=O)(=O)Nc1ccc(-c2ccc3c(c2)ncn3-c2ccc(NC(=O)Nc3ccc(Cl)c(C(F)(F)F)c3)cc2)cc1`, the growth is -36.8% (active). `CN1CCc2c(sc3ncnc(N/N=C/c4cn(-c5ccccc5)nc4-c4ccc(Cl)cc4)c23)C1`: the growth was 18.2%. The value for `CC1(c2ccccc2)NC(=O)N(CC(=O)Nc2ccc(C(=O)/C=C/c3ccc(Br)cc3)cc2)C1=O` (stereo unspecified) was 13.9%; that for `O=C(CN1CCN(c2ncnc3c2cnn3-c2ccccc2)CC1)Nc1nncs1` was 3.73% (active). For `COc1ccc(C=CC(=O)c2ccc(-n3c(C)nc4c(cnn4-c4ccccc4)c3=O)cc2)cc1` the value was 44.7%.
